The values below come from ChEMBL document CHEMBL1157539, “Thousands of chemical starting points for antimalarial lead identification” (Nature, 2010).

Common to all, as to format: functional
The subject of assay [1] is Plasmodium falciparum. The assay can be described thus: GSK_TCMDC: Inhibition of Plasmodium falciparum 3D7 in whole red blood cells, using parasite LDH activity as an index of growth. Test compounds present at 2uM.
Assay [2] has as its system Plasmodium falciparum. The assay can be described thus: GSK_TCMDC: Inhibition of Plasmodium falciparum Dd2 in whole red blood cells, using parasite LDH activity as an index of growth. Test compounds present at 2uM.
Another assay relates to HepG2. The assay can be described thus: GSK_TCMDC: Percent inhibition of human HepG2 cell line. Test compounds present at 10uM.

Each structure is given as a SMILES string.

In the case of `CCCC(C)N(Cc1ccc(C(C)(C)C)cc1)C(=O)c1cccc(C#N)c1` (stereo not given), the Inhibition in the assay with Plasmodium falciparum [1] stood at 86%; in the assay with Plasmodium falciparum [2], 45%; in the assay on HepG2 it was 14%.

In the case of `Cc1cccc2nc(-c3ccc(-c4cccc(CNCc5cccc(N)c5)c4)cc3)[nH]c12.O=C(O)C(F)(F)F`, the Inhibition in the assay on Plasmodium falciparum [1] was 100%; in the assay on Plasmodium falciparum [2] it was 87%; in the assay on HepG2, 0%.

In the case of `CC(=O)N[C@@H]1c2cc(C(C)=O)ccc2OC(C)(C)[C@@H]1O`, the Inhibition is on record as 97% in the assay with Plasmodium falciparum [1], 3% in the assay on Plasmodium falciparum [2] and 15% with HepG2.

Turning to `CCOc1cccc2nc(NCCCNCc3ccc(Cl)c(Cl)c3)cc(NCCCNCc3ccc(Cl)c(Cl)c3)c12`, the Inhibition in the assay with Plasmodium falciparum [1] was found to be 98%; with Plasmodium falciparum [2] it was 58%; with HepG2 it was 96%.

As to `COc1ccc(-c2ccc(CNCc3ccc(F)cc3)cc2)cc1S(=O)(=O)NCCN1CCCC1.O=C(O)C(F)(F)F`, the Inhibition with Plasmodium falciparum [1] is 98%; in the assay with Plasmodium falciparum [2], 33%; with HepG2, 24%.

On to `c1ccc(-c2cc(NCCCn3ccnc3)nc(-c3cccnc3)n2)cc1`, for which the results for the Inhibition with Plasmodium falciparum [1], in the assay on Plasmodium falciparum [2] and in the assay on HepG2 were 84%, 6% and 15%, respectively.

With `CCNc1cc(C(=O)N[C@@H](Cc2ccccc2)[C@H](O)CNC2CCC(C(C)(C)C)CC2)cc(N2CCCC2=O)c1` (stereo not given in full), the Inhibition was determined as 98% in the assay on Plasmodium falciparum [1], 98% with Plasmodium falciparum [2] and 38% in the assay with HepG2.

Consider `CC(=O)Nc1ccc(C(=O)Nc2cccc(-c3ccc(-c4nc5ccccc5[nH]4)s3)c2)cn1`, for which the Inhibition in the assay with Plasmodium falciparum [1] came out at 100%; with Plasmodium falciparum [2], 91%; in the assay with HepG2, 9%.

As to `CS(=O)(=O)c1ccc(CNCc2cccc(-c3cccc(-c4nc5cc(C(F)(F)F)ccc5[nH]4)c3)c2)cc1.O=C(O)C(F)(F)F`, the values for the Inhibition with Plasmodium falciparum [1], in the assay with Plasmodium falciparum [2] and with HepG2 were 100%, 96% and 5%, respectively.

Turning to `CS(=O)(=O)CCNCc1cc(-c2cc3ncnc(Nc4ccc(OCc5cccc(F)c5)c(Cl)c4)c3s2)cs1`, the Inhibition with Plasmodium falciparum [1] was found to be 99%; with Plasmodium falciparum [2], 48%; with HepG2, 8%.

Turning to `CC(C)(C)c1ccc(NC(=O)c2cccc(CN3CCCN(Cc4cccc(Cl)c4)CC3)c2)cc1.O=C(O)C(F)(F)F`, the figures for the Inhibition in the assay on Plasmodium falciparum [1], in the assay with Plasmodium falciparum [2] and in the assay on HepG2 were 85%, 30% and 61%, respectively.

Consider `Cc1cc(N[C@@H](CC(C)C)C(=O)NCCOc2ccccc2)nc(Nc2ccccc2)n1.O=C(O)C(F)(F)F`, for which the Inhibition with Plasmodium falciparum [1] turned out to be 93%; in the assay on Plasmodium falciparum [2], 9%; in the assay on HepG2, 9%.

Consider `CC(C)Cc1nc(N2CCOCC2)c2nnn(Cc3ccccc3)c2n1`, for which the Inhibition in the assay on Plasmodium falciparum [1] is given as 98%; in the assay with Plasmodium falciparum [2], 76%; in the assay on HepG2 it was 7%.

Consider `CCCCOc1ccc(C(=O)C(CCC(CNC(C)(C)C)C(=O)c2ccc(OCCCC)cc2)CNC(C)(C)C)cc1.Cl` (stereo not given), for which the Inhibition worked out at 94% in the assay on Plasmodium falciparum [1], 92% in the assay with Plasmodium falciparum [2] and 100% with HepG2.

For the molecule `Cc1ccc(Cc2c[nH]c(NCCSCc3ccc(CN4CCOCC4)o3)nc2=O)cn1`, the values for the Inhibition in the assay on Plasmodium falciparum [1], in the assay with Plasmodium falciparum [2] and in the assay with HepG2 were 95%, 0% and 2%, respectively.

Take `Cc1ccccc1C1CCN(C2CCC(NC(=O)/C=C/c3ccc(F)c(F)c3)CC2)CC1` (stereo not given): the figures for the Inhibition with Plasmodium falciparum [1], in the assay on Plasmodium falciparum [2] and with HepG2 were 93%, 7% and 34%, respectively.

Consider `O=C(/C=C/c1ccc(Cl)c(Cl)c1)NCCCCCCN1CCN(C(=O)Nc2ccc(Cl)c(C(F)(F)F)c2)CC1`, for which the Inhibition is 99% in the assay with Plasmodium falciparum [1], 43% with Plasmodium falciparum [2] and 47% in the assay on HepG2.

`N#Cc1ccc(-c2ccc(C(=O)NCCCCN3CCC(c4ccc5c(c4OCc4ccncc4)CCCC5)CC3)cc2)cc1`: the Inhibition in the assay with Plasmodium falciparum [1] came to 81%; in the assay on Plasmodium falciparum [2], 57%; with HepG2, 41%.

On to `CS(=O)(=O)NCCCNCc1ccc(-c2cccc(-c3nc4cc(C(F)(F)F)ccc4[nH]3)c2)cc1.O=C(O)C(F)(F)F`, for which the Inhibition with Plasmodium falciparum [1] was determined as 100%; in the assay on Plasmodium falciparum [2], 83%; in the assay on HepG2 it was 17%.

For `O=C(O)C(F)(F)F.c1cc(CNCC2CCCO2)cc(-c2cccc(-c3nc4ccccc4[nH]3)c2)c1` (stereo not given), the Inhibition came out at 100% in the assay with Plasmodium falciparum [1], 7% in the assay on Plasmodium falciparum [2] and 15% in the assay on HepG2.

`O=C(c1ccc(Cl)cc1)N1CCCC(C(=O)N(Cc2nnc(-c3ccccc3Cl)o2)C2CC2)C1` (stereo not given): the Inhibition in the assay with Plasmodium falciparum [1] was 95%; with Plasmodium falciparum [2], 96%; in the assay with HepG2 it was 10%.

As to `CCCN1CC[C@@H](CCCc2ccnc3ccc(O)cc23)[C@@H](CC)C1.Cl`, the Inhibition was determined as 93% in the assay with Plasmodium falciparum [1], 14% in the assay with Plasmodium falciparum [2] and 10% with HepG2.

For the molecule `O=C(COc1ccccc1)N(Cc1ccc(-c2ccc(CNC3Cc4ccccc4C3)cc2)cc1)C1CCNCC1.O=C(O)C(F)(F)F`, the Inhibition amounted to 100% in the assay on Plasmodium falciparum [1], 8% in the assay with Plasmodium falciparum [2] and 26% with HepG2.

Turning to `Cl.O=C(O[C@H]1CN[C@H](C#Cc2cc3c(Nc4ccc(OCc5cccc(F)c5)c(Cl)c4)ncnc3s2)C1)N1CCCC1`, the figures for the Inhibition in the assay on Plasmodium falciparum [1], in the assay with Plasmodium falciparum [2] and in the assay with HepG2 were 99%, 67% and 11%, respectively.

As to `O=C(C=Cc1ccc(Cl)c(Cl)c1)NCCCCCN1CCCC(CCCNS(=O)(=O)c2cccc3cccnc23)C1` (stereo not given), the results for the Inhibition in the assay with Plasmodium falciparum [1], with Plasmodium falciparum [2] and with HepG2 were 96%, 16% and 37%, respectively.

As to `COc1ccc(NC(=O)/C=C/c2cc(F)cc(C(F)(F)F)c2)cc1OCCN(C(C)C)C(C)C.O=C(O)C(F)(F)F`, the Inhibition is 97% with Plasmodium falciparum [1], 21% in the assay with Plasmodium falciparum [2] and 18% with HepG2.

For the molecule `N=C(N)c1ccc(Oc2ccc(C(=N)N)cc2)cc1.O=S(=O)(O)CCO`, the Inhibition worked out at 92% in the assay on Plasmodium falciparum [1], 85% in the assay on Plasmodium falciparum [2] and 18% with HepG2.

As for `N#Cc1cccc(C(=O)Nc2cccc(-c3ccc(C(=O)Nc4cccnc4)cc3)c2)c1`, the Inhibition with Plasmodium falciparum [1] worked out at 89%; with Plasmodium falciparum [2], 10%; with HepG2, 39%.

For the molecule `O=C(Nc1ccc(Cl)cc1)Nc1cccc(-c2ccc(-c3nc4cc(F)ccc4[nH]3)cc2)c1`, the Inhibition in the assay on Plasmodium falciparum [1] is listed as 100%; in the assay on Plasmodium falciparum [2] it was 99%; in the assay on HepG2 it was 73%.

Consider `Oc1ccc2[nH]c(-c3ccc(F)cc3F)nc2c1CN1CCC(O)(c2ccccc2)CC1`, for which the figures for the Inhibition in the assay with Plasmodium falciparum [1], with Plasmodium falciparum [2] and in the assay on HepG2 were 96%, 70% and 16%, respectively.

A word on the Inhibition: it is the relative decrease from the control value, in per cent.
